# In PubChem BioAssay (NCATS):
# Inconclusive results are not listed. Where a call stands in place of a potency, no number is given. The source made the active and inactive calls. Calls come from the whole dose curve; as a rule, active = well fitted curve in the direction sought with a large enough effect; inconclusive = small, poorly fitted or top-dose-only effect, or another doubt; inactive = no such curve, though single readings can be large; an effect the other way counts as inactive or inconclusive.
# How the values were obtained:
# [1] = Primary qHTS for inhibitors of nuclear receptor binding SET domain protein 2 (NSD2) in an isogenic RCH-ACV NSD2 p.E1099K mutant (9B) (AID 1645876)
# [2] = Primary qHTS for inhibitors of nuclear receptor binding SET domain protein 2 (NSD2) in an RCH-ACV wild type WT cells (2C) (AID 1645877)
# Note: nearly all actives have a fitted effect of over 70% in size.
SMILES,Potency [1],Potency [2]
CC1(C)CCC(C)(C)c2cc3c(cc21)Sc1ccccc1N=C3c1ccc(C(=O)O)cc1,inactive,inactive
CCn1cc(C2=NOC(C(=O)Nc3c(C)n(C)n(-c4ccccc4)c3=O)C2)c(C)n1 (stereo not given),inactive,inactive
CCS(=O)(=O)N1CCC([C@@H](C)n2c(C)c(C(=O)NCc3c(OC)cc(C)[nH]c3=O)c3ccccc32)CC1,inactive,inactive
CN1CC[C@@H](NC(=O)Nc2ccc(C#N)cc2)C[C@@H]1c1nc2ccccc2[nH]1,inactive,inactive
CC1(C)CC[C@]2(C(=O)O)CC[C@]3(C)C(=CCC4[C@@]5(C)CC[C@H](O[C@@H]6O[C@H](C(=O)O)[C@@H](O)[C@H](O)[C@H]6O)C(C)(CO)C5CC[C@]43C)C2C1 (stereo not given in full),inactive,inactive
